# According to paper PMC8384837, “Expanding the binding specificity for RNA recognition by a PUF domain”:
# Where a chain is given by its changes, count along the chain named.
# How the values were obtained:
# Assay in all cases: yeast three-hybrid, YBZ-1, SC-Leu-His + 0.5 mM 3-AT, 4 days
# Settings in all cases: tags: N-Gal4 AD-HA kept; label: inside an RPR1-promoter hybrid RNA with tandem MS2 sites; ssRNA
# PUM1 PUF domain R1-RCC = PUM1 PUF domain R1-RCC (Homo sapiens, UniProt Q14671 828-1176, S863R;R864C;Q867C)
# Procedure, shortened: (§1)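 Sequencing with Illumina followed PCR amplification of the repeat regions from transformants grown four days on SC-Leu (input) or SC-Leu-His + 0.5 mM 3-AT (selection). The transformants were strain YBZ-1 with a LexA–MS2 coat fusion and a HIS3 reporter, carrying Pumilio-1 PUF domain libraries and matching RNA elements. The interaction score is the log change in variant frequency from input to selection, computed in log2 with a pseudocount of 1 for absent variants.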
# PUM1 PUF domain R7-SRR = PUM1 PUF domain R7-SRR (Homo sapiens, UniProt Q14671 828-1176, N1080R;E1083R)
# Procedure, shortened: as §1
# PUM1 PUF domain R1-VRR = PUM1 PUF domain R1-VRR (Homo sapiens, UniProt Q14671 828-1176, S863V;Q867R)
# Procedure, shortened: as §1
# PUM1 PUF domain R4-NNL = PUM1 PUF domain R4-NNL (Homo sapiens, UniProt Q14671 828-1176, H972N;Q975L)
# Procedure, shortened: as §1
# PUM1 PUF domain R6-CFN = molecular target: T1, PUM1 PUF domain R6-CFN (Homo sapiens, UniProt Q14671 828-1176, N1043C;Y1044F;Q1047N)
# T1 sequence: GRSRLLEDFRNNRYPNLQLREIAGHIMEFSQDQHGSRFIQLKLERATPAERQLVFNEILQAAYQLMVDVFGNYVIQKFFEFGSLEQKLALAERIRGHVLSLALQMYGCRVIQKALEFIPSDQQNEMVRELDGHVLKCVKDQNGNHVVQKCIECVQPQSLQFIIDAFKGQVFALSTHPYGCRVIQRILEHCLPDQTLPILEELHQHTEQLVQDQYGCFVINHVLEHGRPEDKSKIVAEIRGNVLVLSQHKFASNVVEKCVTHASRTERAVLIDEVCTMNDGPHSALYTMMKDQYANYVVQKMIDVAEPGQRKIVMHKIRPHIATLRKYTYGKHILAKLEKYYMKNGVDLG
# Procedure, shortened: as §1
# PUM1 PUF domain R7-ERK = PUM1 PUF domain R7-ERK (Homo sapiens, UniProt Q14671 828-1176, S1079E;N1080R;E1083K)
# Procedure, shortened: as §1
# PUM1 PUF domain R7-KHS = PUM1 PUF domain R7-KHS (Homo sapiens, UniProt Q14671 828-1176, S1079K;N1080H;E1083S)
# Procedure, shortened: as §1
# PUM1 PUF domain R8-KFC = PUM1 PUF domain R8-KFC (Homo sapiens, UniProt Q14671 828-1176, N1122K;Y1123F;Q1126C)
# Procedure, shortened: as §1
# PUM1 PUF domain R8-CFR = PUM1 PUF domain R8-CFR (Homo sapiens, UniProt Q14671 828-1176, N1122C;Y1123F;Q1126R)
# Procedure, shortened: as §1
# PUM1 PUF domain R6-CWC = molecular target: T2, PUM1 PUF domain R6-CWC (Homo sapiens, UniProt Q14671 828-1176, N1043C;Y1044W;Q1047C)
# T2 sequence: T1 sequence with F217W, N220C
# Procedure, shortened: as §1
sequence,measurement,setting,value
GGCUAGAACUAGUGGAUCCCCCGGCGCCCGGCGGCUCGAGCCCGGGUAAGUGUAAAUGGUCUGCAUGCCGCCGGGCGCCAUGCCUGCAGGUCGACUCUAGAAAACAUG,binding signal,PUM1 PUF domain R1-RCC,2.4 log2 enrichment (interaction score)
GGCUAGAACUAGUGGAUCCCCCGGCGCCCGGCGGCUCGAGCCCGGGUAAGUUUAAAUAGUCUGCAUGCCGCCGGGCGCCAUGCCUGCAGGUCGACUCUAGAAAACAUG,binding signal,PUM1 PUF domain R7-SRR,2.68 log2 enrichment (interaction score)
GGCUAGAACUAGUGGAUCCCCCGGCGCCCGGCGGCUCGAGCCCGGGUAAGUGUAAAUUGUCUGCAUGCCGCCGGGCGCCAUGCCUGCAGGUCGACUCUAGAAAACAUG,binding signal,PUM1 PUF domain R1-RCC,2.58 log2 enrichment (interaction score)
same,binding signal,PUM1 PUF domain R1-VRR,1.88 log2 enrichment (interaction score)
GGCUAGAACUAGUGGAUCCCCCGGCGCCCGGCGGCUCGAGCCCGGGUAAGUGUAUAUAGUCUGCAUGCCGCCGGGCGCCAUGCCUGCAGGUCGACUCUAGAAAACAUG,binding signal,PUM1 PUF domain R4-NNL,3 log2 enrichment (interaction score)
GGCUAGAACUAGUGGAUCCCCCGGCGCCCGGCGGCUCGAGCCCGGGUAAGUGAAAAUAGUCUGCAUGCCGCCGGGCGCCAUGCCUGCAGGUCGACUCUAGAAAACAUG,binding signal,PUM1 PUF domain R6-CFN,5.35 log2 enrichment (interaction score)
GGCUAGAACUAGUGGAUCCCCCGGCGCCCGGCGGCUCGAGCCCGGGUAAGUGUAAAUCGUCUGCAUGCCGCCGGGCGCCAUGCCUGCAGGUCGACUCUAGAAAACAUG,binding signal,PUM1 PUF domain R1-VRR,2.85 log2 enrichment (interaction score)
GGCUAGAACUAGUGGAUCCCCCGGCGCCCGGCGGCUCGAGCCCGGGUAAGUCUAAAUAGUCUGCAUGCCGCCGGGCGCCAUGCCUGCAGGUCGACUCUAGAAAACAUG,binding signal,PUM1 PUF domain R7-SRR,2.92 log2 enrichment (interaction score)
same,binding signal,PUM1 PUF domain R7-ERK,5.87 log2 enrichment (interaction score)
same,binding signal,PUM1 PUF domain R7-KHS,3.33 log2 enrichment (interaction score)
GGCUAGAACUAGUGGAUCCCCCGGCGCCCGGCGGCUCGAGCCCGGGUAAGCGUAAAUAGUCUGCAUGCCGCCGGGCGCCAUGCCUGCAGGUCGACUCUAGAAAACAUG,binding signal,PUM1 PUF domain R8-KFC,6.35 log2 enrichment (interaction score)
same,binding signal,PUM1 PUF domain R8-CFR,4.3 log2 enrichment (interaction score)
GGCUAGAACUAGUGGAUCCCCCGGCGCCCGGCGGCUCGAGCCCGGGUAAGGGUAAAUAGUCUGCAUGCCGCCGGGCGCCAUGCCUGCAGGUCGACUCUAGAAAACAUG,binding signal,PUM1 PUF domain R8-KFC,2.66 log2 enrichment (interaction score)
GGCUAGAACUAGUGGAUCCCCCGGCGCCCGGCGGCUCGAGCCCGGGUAAGUGUAAAUAGUCUGCAUGCCGCCGGGCGCCAUGCCUGCAGGUCGACUCUAGAAAACAUG,binding signal,PUM1 PUF domain R8-KFC,2.49 log2 enrichment (interaction score)
same,binding signal,PUM1 PUF domain R4-NNL,3.79 log2 enrichment (interaction score)
same,binding signal,PUM1 PUF domain R6-CWC,3 log2 enrichment (interaction score)
same,binding signal,PUM1 PUF domain R8-CFR,4.47 log2 enrichment (interaction score)
GGCUAGAACUAGUGGAUCCCCCGGCGCCCGGCGGCUCGAGCCCGGGUAAGUAUAAAUAGUCUGCAUGCCGCCGGGCGCCAUGCCUGCAGGUCGACUCUAGAAAACAUG,binding signal,PUM1 PUF domain R7-KHS,2.08 log2 enrichment (interaction score)
